# Screening results: PubChem BioAssay, Buhrlage Lab, Dana-Farber Cancer Institute and Novartis Institutes for BioMedical Research (Cambridge, Mass)
# Sampled rows, rich in hits. Any-hit rate of the full collection: about 12%.
# USP28 block: human USP28 deubiquitinase inhibition. AID 1645857. purified USP28, Ub-rhodamine cleavage fluorescence, 30 min. Q96RU2. inhibition, % at 25 µM. hit rate 3% among 47,000
# USP30 inh: blocks human USP30 ubiquitin-rhodamine cleavage; Q70CQ3; purified USP30, Ub-rhodamine cleavage fluorescence; inhibition, % at 25 µM; hit rate 5.3% among 47,000
# Target sequence (Q70CQ3 whole entry, looked up): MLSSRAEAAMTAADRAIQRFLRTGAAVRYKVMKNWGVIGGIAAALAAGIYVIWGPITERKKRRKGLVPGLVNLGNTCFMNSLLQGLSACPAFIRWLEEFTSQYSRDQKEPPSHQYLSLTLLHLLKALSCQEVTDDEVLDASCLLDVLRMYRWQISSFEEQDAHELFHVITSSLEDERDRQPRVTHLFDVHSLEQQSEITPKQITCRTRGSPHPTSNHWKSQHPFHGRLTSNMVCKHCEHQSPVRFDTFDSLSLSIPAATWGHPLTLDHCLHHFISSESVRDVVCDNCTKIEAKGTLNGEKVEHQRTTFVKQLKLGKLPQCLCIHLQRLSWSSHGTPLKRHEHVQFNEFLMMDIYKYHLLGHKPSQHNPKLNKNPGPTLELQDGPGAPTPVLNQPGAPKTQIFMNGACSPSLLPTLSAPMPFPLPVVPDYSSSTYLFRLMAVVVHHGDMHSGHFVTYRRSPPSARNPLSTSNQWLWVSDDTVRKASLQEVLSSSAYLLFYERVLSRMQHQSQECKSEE
# OTUD3 block: blocks human OTUD3 ubiquitin-rhodamine cleavage; hit rate 0.7% among 47,000; purified OTUD3, Ub-rhodamine fluorescence, 2 h; inhibition, % at 25 µM; Q5T2D3
# USP17 inh: blocks human USP17 ubiquitin-rhodamine cleavage | A8MUK1 | purified USP17, Ub-rhodamine cleavage fluorescence, 3 h | inhibition, % at 50 µM | hit rate 6.5% among 47,000
# Active calls of the source: *; · = no result shown. Cut-off read from the data, not from the text of the source: active = inhibition above about 30%; inactive = the rest.
SMILES,USP28 block,USP30 inh,OTUD3 block,USP17 inh
COc1cc2c(cc1OC)-c1cc(Nc3ccc(Br)cc3)nc(=O)n1CC2,23,53*,-5,25
O=C1N(Cc2cccnc2)CCN1c1ccc(F)c(Cl)c1,·,·,11,8
CCOC(=O)c1cc(NC(=O)c2cccnc2)ccc1N1CCOCC1,-6,2,-3,-5
O=c1[nH]c2ccccc2n1CCCOc1ccc(Cl)cc1,40*,6,1,7
Cc1ccc(C2C3=C(NCCN=C3c3ccccc3)C(=O)N2c2ccccc2)cc1 (centres undefined),21,41*,17,-6
CC(=O)Nc1ccc(NC(=O)c2cc(-c3cc(C)cc(C)c3O)n[nH]2)cc1,46*,62*,3,35*
Cc1nn(-c2ccc(Cl)cc2)c(Cl)c1/C=C(\C#N)c1nc2ccccc2n1C,-50,-191,-44,-31
CC(C)N1CCc2c(sc(NC(=O)CSc3ccc(Cl)cc3)c2C(N)=O)C1,24,18,-6,50*
CC(C)c1cccc(NC(=O)c2nc(N3CCSCC3)c3cnn(C)c3n2)c1,27,0,11,6
Cc1ccc(NS(=O)(=O)c2cc(NC(=O)CCOc3ccccc3C)ccc2C)c(C)c1,12,28,4,17
Cc1cccc(NC(=O)C(C)n2cnc3onc(C)c3c2=O)c1C (centres undefined),10,13,4,1
COc1ccccc1-c1nc(-c2nnn(-c3ccc(C)cc3)c2C)no1,11,0,12,7
COc1ccc2c(C)cc(SCC(=O)Nc3nsc(-c4ccc(C)cc4)n3)nc2c1,55*,82*,47*,60*
COc1ccc(NC(=O)CC2C(=O)NCCN2C(=O)Nc2ccccc2C(C)(C)C)cc1 (centres undefined),1,13,0,3
O=C(Cn1c(=O)nc(-c2ccccc2)c2ccccc21)NCc1ccc2c(c1)OCO2,31*,9,23,68*
CN(Cc1ccccc1)S(=O)(=O)c1ccc2[nH]c(=O)[nH]c2c1,2,26,-2,37*
COc1ccc2c(CNCCC3=CCCCC3)c(C(=O)O)n(Cc3ccccc3F)c2c1,23,40*,11,29
O=C(NCc1ccc(C(F)(F)F)cc1)C1CCN(c2nc3nc[nH]c(=O)c3s2)CC1,11,14,2,42*
Cc1cc(Cl)ccc1OCC(=O)Nc1ncccc1C,-4,-3,-12,-3
CC(C)C(NS(=O)(=O)c1ccc2c(c1)OCCO2)C(=O)Nc1cccc(F)c1 (centres undefined),27,39*,15,44*
O=C(CSc1nnnn1-c1ccccc1)NC(C(=O)O)(c1ccccc1)c1ccccc1,-1,5,1,7
COc1ccc(OC)c2c(C)cc(N3CC(C)CC(C)C3)nc12 (centres undefined),54*,43*,30*,96*
CC1Cc2cccc3c(=O)c(C(=O)N4CCOCC4)cn1c23 (centres undefined),13,28,15,16
O=C(CSc1nnc2ccccn12)Nc1ccc2[nH]c(=O)[nH]c2c1,-11,-123,-27,6
CCc1nnc(NC(=O)Cn2ncc3ccccc32)s1,15,0,18,0
SMILES,USP28 block,USP30 inh,OTUD3 block,USP17 inh
COc1cc2[nH]c3c(N4CCC(C(N)=O)(N5CCCCC5)CC4)ncnc3c2cc1OC,19,30*,7,11
CCCn1nccc1-c1cc(C)nc(C2CCN(S(C)(=O)=O)CC2)n1,7,23,9,10
COc1cccc(-c2cc(N3CCCN(C(=O)c4ccncc4)CC3)ncn2)c1,6,22,5,4
N#Cc1ccc(-c2ccc(OCC(=O)Nc3ccc4c(c3)CCC4)cc2)cc1,41*,44*,42*,24
CN1CCC(N(C)S(=O)(=O)c2ccc(NC(=O)c3cccc(OCc4ccccc4)c3)cc2)CC1,52*,0,-18,-4
Cc1ccc(-n2c(-c3ccccc3)cn3c4c(=O)[nH]c(=O)n(C)c4nc23)cc1Cl,16,34*,10,52*
CCCCOC(=O)c1c(C)oc2c1cc(NS(=O)(=O)c1ccc(CC)cc1)c1ccccc12,-5,-51,-5,14
O=c1c2cnc3nc(C(F)(F)F)nn3c2ccn1Cc1ccco1,0,-7,4,0
CS(=O)(=O)N1C[C@H](Oc2ccccn2)[C@H]2C[C@@H]1CC[C@H]2N1CCOCC1,0,3,2,-1
